# Reference: PubChem BioAssay AID720650 (Broad Institute, 2013)
# Unmarked numbers belong to inactive results. Activity calls are given as the source filed them. How the calls were made is not given here.
# Test: C difficile toxins, biochemical counterscreen, UDPG substrate absence, confirmatory dose response (AID 720650)
# Conditions: series mostly up to 19.5 µM; activity change, negative = inhibition: at the top concentration
Compound,"activity change, negative = inhibition",AC50
CN(c1ccccc1)S(=O)(=O)c1cccc(C(=O)NCCc2ccc(O)c(O)c2)c1,1.79%,–
COC(=O)CN1C(C)=Nc2ccc(Br)cc2C1c1ccccc1 (configuration not stated),-11.4%,–
CCCNC(=O)N1CC[C@@H]2[C@@H](CO)N(C)c3ccc(-c4ccccc4)cc3[C@@H]21,–,3.93 µM (active)
CCOCC(=O)Nc1cc(Cl)ccc1C,-3.64%,–
COCc1c(Br)c(C)nc(OCC(=O)N/N=C/c2ccc(C)o2)c1C#N,6.67%,–
COc1ccc(C2=NS(=O)(=O)N(C)C(C(=O)N3CCc4ccccc4C3)=C2)cc1OC,-17%,–
CN(C)CCNc1cccc2sc3ccc(O)cc3c(=O)c12,–,4.36 µM (active)
Cc1nc2ccccc2nc1OCC(=O)Nc1ccc(F)cc1,-2.47%,–
CC1(C)CCC/C(=C\c2ccccc2)C1=O,-3.51%,–
Cc1ccc(N/N=C/c2c(O)n(-c3ccccc3)c(=O)[nH]c2=O)cc1,–,0.875 µM (active)
CCOC(=O)[C@@H]1[C@H]2COc3ccc(Br)cc3[C@@H]2N2C(=O)N(c3cccc(F)c3)C(=O)[C@]12C,-11.4%,–
COc1ccc(-c2nc(N)ncc2-c2ccccc2OC)c(O)c1,-17.4%,–
NC(=O)C1(Nc2ccc(-c3ccc(Br)cc3)cc2)CCCC1,-11.7%,–
CCN1CCN(S(=O)(=O)c2ccc3[nH]c(=O)oc3c2)CC1,1.66%,–
COCCN(C(=O)C(C)C)c1nnc(-c2ccc(C(C)(C)C)cc2)s1,5.33%,–
O=C(O)c1ccccc1C(=O)c1ccc2c(c1)N(Cc1cccc(F)c1)C(=O)CO2,–,19 µM (active)
CCC(C)NC(=O)CSc1nc2cc(S(=O)(=O)N3CCOCC3)ccc2n1CC (configuration not stated),-1.61%,–
